Compounds with a hit are over-represented: about 22% of the library has one in this group of screens.
Pf growth 48h – P. falciparum growth inhibition at 48 hours (one generation); AID 504832; Potency, µM (series often up to 28.7 µM), actives largely listed as inhibitors; P. falciparum luciferase growth in erythrocytes, 48 h; 310,000 tested, 5.9% active
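A one-generation exposure of luciferase-tagged malaria parasites in RPMI 1640/Albumax erythrocyte culture, 37 C and 5% CO2. Inhibition is inferred from decreased luminescence after adding detection reagent.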
Cycloheximide cs – counter-screen for Shiga toxin inhibitors: cycloheximide protein synthesis inhibition; 300,000 tested, 12% active; cell reporter, cycloheximide protein synthesis inhibition counterscreen; max response, %; in the data active means max response mostly above about 13%, no sharp cut-off; inactive means mostly below about 14%; further: read at 38.3 µM for the half of the compounds with a filed dose
Pf growth 96h – inhibits malaria parasite growth, 96 h; AID 504834; 320,000 tested, 6.9% active; P. falciparum luciferase reporter growth, 96 h; Potency, µM (series often up to 28.7 µM), actives largely listed as inhibitors
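Luminescence readout: decreased luciferase signal marks inhibited growth of reporter-expressing P. falciparum in infected red cells (2% hematocrit, 0.05% parasitemia final), exposed to compound two generations (96 h, 37 C, 5% CO2).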
Shiga inhibitor – blocks Shiga toxin action in Vero cells; Vero cells, Shiga toxin protein synthesis inhibition reporter; inhibition, % at 38.7 µM; 290,000 tested, 9.2% active; in the data active means inhibition mostly above about 28%, no sharp cut-off; inactive means mostly below about 43%
LmPK inh – LmPK (Leishmania mexicana) enzyme inhibition; Q27686; purified LmPK, Kinase-Glo ATP luminescence, 1 h; Potency, µM (top dose mostly 57.5 µM), usual class: inhibitors; 290,000 tested, 0.37% active
Target sequence (Q27686 whole entry, looked up): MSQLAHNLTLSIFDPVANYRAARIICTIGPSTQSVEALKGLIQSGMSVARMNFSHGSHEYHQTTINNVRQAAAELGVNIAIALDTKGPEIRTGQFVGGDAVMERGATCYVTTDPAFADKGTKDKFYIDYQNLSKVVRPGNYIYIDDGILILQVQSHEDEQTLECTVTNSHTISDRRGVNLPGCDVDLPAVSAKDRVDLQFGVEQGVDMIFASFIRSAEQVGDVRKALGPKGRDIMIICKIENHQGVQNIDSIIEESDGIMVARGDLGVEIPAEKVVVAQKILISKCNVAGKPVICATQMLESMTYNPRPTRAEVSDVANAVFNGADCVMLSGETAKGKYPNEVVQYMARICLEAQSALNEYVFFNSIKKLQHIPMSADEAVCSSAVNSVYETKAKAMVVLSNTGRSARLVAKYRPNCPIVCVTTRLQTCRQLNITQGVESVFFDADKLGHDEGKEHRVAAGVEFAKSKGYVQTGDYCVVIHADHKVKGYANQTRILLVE
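0.1 nM LmPK, 0.5 mM PEP, 0.1 mM ADP; 50 mM imidazole pH 7.2, 7 mM MgCl2, 50 mM KCl; 1 h RT. Kinase-Glo luminescence readout, normalized to no-enzyme (full inhibition) and uninhibited wells.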
Of the large screens only hits and unclear results are named; the others gave an inactive call. Unless noted, the call rests on the fitted dose curve; in most records, active means well fitted inhibition curve with a large enough effect; inconclusive means small, poorly fitted or top-dose-only effect, or another doubt; inactive means no such curve, though single readings can be large or run the other way.

Nn1c(SCC(=O)Nc2ccc(F)cc2)nnc1-c1ccccn1	none
CC(=O)Nc1ccc(NC(=O)c2cc(-n3cnnc3)ccc2Cl)cc1	none
COC(=O)CCC(=O)Nc1ccc(S(=O)(=O)N2CCc3ccccc32)cc1	none
CCN1CCN(c2cc(-c3ccccc3)nc3cc(-c4cccc(F)c4)nn23)CC1	Pf growth 48h inconclusive, Pf growth 96h 11.7µM
O=C(COc1ccc(F)cc1)Nc1nnc(S(=O)(=O)N2CCCC2)s1	none
O=C(/C=C/c1ccccc1)NNC(=O)c1cccs1	Cycloheximide cs 23.4
O=S(=O)(Cc1ccccc1)c1ccccc1-c1nnc(-c2ccccc2)o1	Pf growth 48h inconclusive, Pf growth 96h inconclusive
COc1ccc(CCNC(=O)CSc2nc3[nH]ncc3c(=O)n2-c2ccc(C)c(Cl)c2)cc1OC	Cycloheximide cs 40.7, Pf growth 96h inconclusive, Shiga inhibitor 96.4
CCn1c(=S)sc2c(=O)n(CC(=O)Nc3ccc(Cl)cc3)c(C)nc21	none
COc1ccc(N(CC(=O)N2CCN(c3ccc(Cl)cc3)CC2)S(=O)(=O)c2c(C)noc2C)cc1	Pf growth 48h inconclusive, Pf growth 96h inconclusive
Cc1ccc(OCCNC(=O)c2cc(=O)[nH]c3ccccc23)cc1	none
C(=N\N(Cc1ccccc1)c1ccccc1)/c1cccnc1	Pf growth 48h 13µM
CC1CCC(=C(C#N)C(=O)Nc2cccc(Cl)c2)CC1 (stereo not given)	Pf growth 48h inconclusive, Cycloheximide cs 24, Pf growth 96h 15µM
Cc1ccc(NC(=O)CNc2ccccc2N2CCCC2=O)cc1S(=O)(=O)N1CCCCC1	Pf growth 48h 10µM, Pf growth 96h 9.3µM (no result: Cycloheximide cs, Shiga inhibitor, LmPK inh)
O=C(NCCc1ccc(Cl)cc1)C1CCN(S(=O)(=O)c2ccc(-n3cnnn3)cc2)CC1	Pf growth 48h inconclusive, Pf growth 96h inconclusive
COc1ccc(/C(O)=C2/C(=O)C(=O)N(CCN3CCNCC3)C2c2cccc([N+](=O)[O-])c2)cc1 (stereo not given)	Pf growth 96h inconclusive
Cc1ccccc1-c1ncc(CN2CCN(C3CCCC3)C(CCO)C2)cn1 (stereo not given)	none
COc1ccc(NC(=O)c2ccc3ccccc3n2)cc1S(=O)(=O)N1CCCCC1	Cycloheximide cs 38
COc1ccc(NC(=O)CN(C)C(=O)c2oc3c(ccc4ccccc43)c2C)cc1	Pf growth 48h 0.185µM, Pf growth 96h 0.185µM (no result: Cycloheximide cs, Shiga inhibitor, LmPK inh)
COc1ccc(N(CCC#N)C(=O)/C(C#N)=C\c2cccs2)cc1	Cycloheximide cs 20
N=c1c2c(ncn1Cc1ccco1)Oc1cc(O)ccc1C2c1ccccc1 (stereo not given)	Pf growth 48h 11.7µM, Pf growth 96h inconclusive
COc1cc2c(cc1NC(=S)Nc1ccccc1C)oc1ccccc12	Cycloheximide cs 33, Shiga inhibitor 91 (no result: Pf growth 96h)
COC(=O)c1c(NC(=O)CN2CCN(C(=O)c3ccco3)CC2)c2c(C)cccc2n1C	Pf growth 48h inconclusive (no result: Pf growth 96h)
O=C(Cc1ccccc1)c1nc2ccccc2s1	Pf growth 48h inconclusive, Cycloheximide cs 74.4, Pf growth 96h inconclusive, Shiga inhibitor 131.1
O=C(NCc1ccc2c(c1)OCO2)C1CCCN1S(=O)(=O)c1ccc(F)cc1 (stereo not given)	Pf growth 48h 2.33µM
CC(=O)NC(=S)Nc1ccc(S(=O)(=O)Nc2nc(C)cc(C)n2)cc1	Pf growth 96h inconclusive
COc1ccc([C@@H]2[C@@H]3C(=O)N(C(C)(C)C)C(=O)[C@@H]3[C@]3(Cc4ccc(Cl)cc4)C(=O)N(c4cccc(Br)c4)C(=O)N23)cc1	Pf growth 48h inconclusive, Pf growth 96h inconclusive
CCOc1ccc(CN(C)CC(=O)Nc2ccc3c(c2)CCC3)cc1OC	none
CC(C)(C)c1ccc(C(=O)C2CCCN(C(=O)CCn3cncn3)C2)cc1 (stereo not given)	none
O=C(/C=C/c1ccc(OCc2cccc(Cl)c2)cc1)N1CCOCC1	Pf growth 48h inconclusive, Cycloheximide cs 24, Pf growth 96h inconclusive
COc1ccc(-c2cc(=O)[nH][nH]2)cc1OC	Pf growth 48h 12µM (no result: Pf growth 96h)
COC(=O)CN1C(=S)N(c2ccc(Cl)cc2)C(=O)C1CC(=O)Nc1ccccc1 (stereo not given)	Pf growth 96h inconclusive
COc1ccc(-c2ccc(N(C)C)cc2)cc1C1C2C=CCCC2(C)C(=O)N1Cc1ccccc1 (stereo not given)	none (no result: Pf growth 48h, Pf growth 96h, LmPK inh)
CCN(CC)P(=O)(Nc1ccccc1Br)c1ccc(N(C)C)cc1NC(=O)c1ccco1 (stereo not given)	Pf growth 48h inconclusive, Pf growth 96h 9.3µM
CC(=O)Nc1ccc(OCCOc2ccc(NC(C)=O)cc2)cc1	none (no result: Pf growth 48h)
Cc1oc(-c2cc(F)cc(F)c2)nc1CN1CCN(C(=O)c2ccco2)CC1	Pf growth 96h inconclusive
CC(=O)N(C)c1cccc(-c2ccc3nnc(C)n3n2)c1	none
COc1ccc([N+](=O)[O-])cc1C(=O)Nc1ccc(Cc2ccncc2)cc1	Cycloheximide cs 13.1
N#CC(C#N)=C1NC(N)=C(C#N)C(c2ccccc2)=C1C#N	none (no result: Pf growth 48h)
O=C(COc1ccccc1)Nc1ccccc1Cl	Cycloheximide cs 41, Pf growth 96h inconclusive, Shiga inhibitor 108
COc1ccccc1C(=O)NNC(=O)c1ccc(Br)cc1	Cycloheximide cs 10.3
COc1ccccc1C(=O)NCCC(=O)N1CCN(c2ccccc2Cl)CC1	Pf growth 48h 8.28µM, Pf growth 96h 11.7µM (no result: Cycloheximide cs, Shiga inhibitor, LmPK inh)
CCCCN(C(=O)CSc1nnc(-c2ccccc2)o1)c1c(N)n(CCC)c(=O)[nH]c1=O	Pf growth 48h inconclusive (no result: Cycloheximide cs, Shiga inhibitor, LmPK inh)
C[N+](C)(C)CC(=O)N1CCN(c2ccc3ccccc3n2)CC1	none
O=C(Nc1ccccc1)C1=C[C@@H](c2csc3ccccc23)C[C@@H](OCc2ccc(CO)cc2)O1	Pf growth 48h inconclusive, Pf growth 96h 9.28µM
O=C(COC(=O)Cc1n[nH]c(=O)c2ccccc12)Nc1c(Cl)cccc1C(F)(F)F	none (no result: Cycloheximide cs, Shiga inhibitor, LmPK inh)
CCn1c(NC(C)=O)nc2ccccc21	Pf growth 96h inconclusive
Cn1c(C(=O)NCCc2c[nH]c3ccccc23)cc2sccc21	Cycloheximide cs 82, Shiga inhibitor 89 (no result: Pf growth 48h)
COc1ccc(-n2ncc3c2CC(C)(C)CC3NC(=O)c2ccnn2C)cc1 (stereo not given)	none
COC(=O)C1=C[C@@H](C(=O)OC)C2C3=C(C(=O)[C@]2(C)NC(=O)c2ccccc2)[C@H](C)[C@@H]2C(=O)N(C)C(=O)[C@@H]2[C@@H]3C1 (stereo not given in full)	none (no result: Pf growth 48h, Pf growth 96h, LmPK inh)
CC(C)(CO)NCc1cc(Br)ccc1OCc1ccccc1	Pf growth 48h 10µM (no result: Pf growth 96h)
COc1ccc(C(CNC(=O)COc2ccccc2C)N2CCCC2)cc1 (stereo not given)	Pf growth 96h inconclusive
CSc1ccc(CNc2cccc3ccccc23)cc1	none (no result: Pf growth 48h)
CSc1ccc(CN2CCN(C(=O)CC(C)C)CC2)cc1	none (no result: Shiga inhibitor)
O=C(CN1C(=O)c2ccccc2S1(=O)=O)Nc1cc(S(=O)(=O)N2CCCCC2)ccc1Cl	Pf growth 96h inconclusive (no result: Cycloheximide cs, Shiga inhibitor, LmPK inh)
CC(C)CCn1c(COc2ccccc2)nn(CCC#N)c1=S	none
Cc1ccc(N=C2SC(C(=O)NCCc3ccccc3)CC(=O)N2C)cc1C (stereo not given)	none
CCOC(=O)C1CCCN(c2nc3ccccc3nc2C(C#N)C(=O)OC(C)COC)C1 (stereo not given)	Pf growth 48h inconclusive, Pf growth 96h inconclusive
Cc1ccc(/C=C/C(=O)NCc2ccc3c(c2)OCO3)o1	none
CCOC(=O)C1CCCN(c2nc3ccccc3nc2C(C#N)C(=O)OCCOC)C1 (stereo not given)	Pf growth 48h 6.6µM, Pf growth 96h 8.3µM
Cc1cccc(C)c1OCc1cc(C(=O)NCc2ccc(Cl)s2)no1	Cycloheximide cs 17.7, Pf growth 96h 10.4µM
O=C(NCCc1ccccc1)C1CCN(S(=O)(=O)c2cccnc2)CC1	Pf growth 96h 7.4µM (no result: Pf growth 48h)
COc1ccc(CNc2ccc(-c3ccccc3OC)nn2)cc1	Cycloheximide cs 21.9, Pf growth 96h inconclusive
COc1ccc(NC(=O)/C(C#N)=C/c2ccc(-c3ccccc3C(=O)O)o2)cc1	Pf growth 96h inconclusive
